Activity calls are given as the source filed them. The rule behind the calls is not given here.
assay: inhibition of 3D7 malaria parasite growth – strain 3D7 (AID 2306);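 note: 0% = DMSO wells and 100% = chloroquine plus artemisinin control wells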; conditions: P. falciparum 3D7 erythrocytic growth, LDH absorbance, 72 h; at 2 µM; active compounds read high

Growth inhibition, active:
CNc1ccc(CNCc2cccc(-c3ccc(-c4nc5c(C)cccc5[nH]4)cc3)c2)cc1 102%
COc1ccc(C2C(C(=O)Nc3cc(C)ccc3OC)c3ccccc3C(=O)N2C)cc1 (configuration not stated) 86%
N#Cc1ccccc1Sc1ccccc1C(=O)Nc1ccc2ccccc2n1 92%
COc1ccc2nccc([C@@H](O)CN3CCC(NC(=O)c4ccc(Cl)c([N+](=O)[O-])c4)CC3)c2c1 88%
O=C(Nc1cccc(-c2cccc(-c3nc4ccc(C(F)(F)F)cc4[nH]3)c2)c1)c1ccncc1 101%
O=C(Nc1ccccc1)c1nn(CCCN2CCC(N3CCCC3)CC2)cc1-c1ccc(Cl)c(Cl)c1 103%
CC(=O)NC(c1cccs1)c1cc(Cl)c2cccnc2c1O (configuration not stated) 94%
COc1cc(NC(=O)N2CCc3ccc(OCCN4CCCCC4)cc32)cc(C(F)(F)F)c1 101%
Cc1cc(N[C@@H](Cc2ccccc2)C(=O)NCCOc2ccccc2)nc(NCCOc2ccccc2)n1 98%
Cc1nc(-c2ccc(-c3ccc(NC(=O)c4coc5ccc(N6C[C@@H](C)N(C)[C@@H](C)C6)cc45)cc3)c(C)c2)no1 96%
N#Cc1ccc2c(c1)CCN(CCC1CCC(NC(=O)/C=C/c3cc(Br)cs3)CC1)CC2 (configuration not stated) 93%
CN1CCN(c2ccnc3ccc(NC(=O)Nc4ccccc4Br)cc23)CC1 100%
Cc1nc2ccc3ccc(CNc4ccc5c(c4)CN([C@H](CCC(=O)O)C(=O)O)C5=O)cc3c2c(=O)[nH]1 87%
CCCC(=O)NC(c1ccc(C(C)C)cc1)c1ccc2cccnc2c1O (configuration not stated) 90%
COc1ccc2nccc([C@@H](O)CN3CCC(NCCOc4cccc(F)c4F)CC3)c2c1 102%
Cc1cc(N[C@@H](CC(C)C)C(=O)NCc2cccc(F)c2)nc(NCCc2ccc(F)cc2)n1 90%
COCCn1c(-c2nc(-c3ccc(F)cc3)cnc2N)nc2ccccc21 98%
C=CCc1cc(Br)ccc1OCCCON1C(N)=NC(N)=NC1(C)C 95%
O=C(Nc1ccnc2ccccc12)NC1CCN(Cc2ccccc2)CC1 96%
O=C(/C=C/c1ccc(Cl)c(Cl)c1)NC1CCC(CN2CCC(c3coc4ccccc34)CC2)CC1 (configuration not stated) 102%
Oc1cccc(Nc2nc(NCc3ccco3)c3ccccc3n2)c1 103%
CN(C)C(=NCCCCCCN=C(/N=C(/N)Nc1ccc(Cl)cc1)N(C)C)/N=C(/N)Nc1ccc(Cl)cc1 97%
CC1CCC2(CC1)N=C(N)N=C(N)N2OCc1ccc(Br)c2ccccc12 (configuration not stated) 96%
O=S(=O)(NCCN1CCCC1)c1cccc(-c2cccc(CNCc3ccc(F)cc3)c2)c1 99%
COc1ccc2nccc([C@@H](O)CN3CCC(NC(=O)/C=C/c4ccc(Cl)c(C(F)(F)F)c4)CC3)c2c1 102%
Clc1ccc2c(N3CCCNCC3)ccnc2c1 100%
c1ccc(Cn2nnnc2-c2cccc(Nc3ccnc4cc(-c5nccs5)ccc34)c2)cc1 87%
CC(C)Oc1cc2c(cc1NS(=O)(=O)c1ccc(-c3cccs3)cc1)CCN(C)CC2 88%
Cc1cc([N+](=O)[O-])ccc1N1CCN(CCCCNC(=O)c2ccc(NC(=O)c3ccc(Cl)cc3)cc2)CC1 92%
CC1CCC(NCc2c(O)ccc3ccccc23)CC1 (configuration not stated) 95%
CCNc1cc(C(=O)N[C@@H](Cc2cc(F)cc(F)c2)[C@H](O)CNCc2cccc(C(F)(F)F)c2)cc(N2CCCCS2(=O)=O)c1 99%
CCc1ccc(NC(=O)c2cccc(CN3CCCN(CC4CCCCC4)CC3)c2)cc1 85%
CC1(C)N=C(NC(=O)Nc2ccc([N+](=O)[O-])cc2)N=C(N)N1OCc1cccc2ccccc12 97%
O=C(Nc1ccc(Cl)cc1)NC1CCN(CCCCCNC(=O)[C@@H]2C[C@H]2c2ccc(Cl)c(Cl)c2)CC1 102%
O=C(NC1CCCCCC1)C1CCCN(C(=O)c2ccc(O)c(-c3ccc(Cl)c(Cl)c3)c2)C1 (configuration not stated) 98%
O=C(Nc1ccc2c(c1)CCC2)c1nc(N2CCN(c3ccncc3)CC2)ccc1Cl 101%
CCNc1cc(C(=O)N[C@@H](Cc2ccccc2)[C@H](O)CNC2(Cc3cccc(Cl)c3)CCC2)cc(N2CCCCS2(=O)=O)c1 95%
